Data on six compounds can be found in PMC5540273 (PLoS ONE, 2017).
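Further: KINOMEscan kinase panel screen.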

This assay has as its system ERBB4. The conditions noted are these: concentration: 1 μM, replicates: in singlicate; n = 1.
In the case of `CC(=O)Nc1nc2cnc(Nc3cc(NC(=O)c4cccc(C5(C#N)CC5)c4Cl)ccc3C)nc2s1`, the “%Inh” value was 4%.

In the case of `c1ccc(-c2cnc3nccnn23)cc1` [AH20685], the “%Inh” value is reported as 0%.

Consider `CCn1c(-c2nonc2N)nc2c(C#CC(C)(C)O)nc(OC[C@H](N)c3ccccc3)cc21` [GSK943949], for which the “%Inh” value came to 0%.

In the case of `Cl.Cl.NCC(C(=O)Nc1cc(Br)c(-c2ccnc3[nH]ccc23)s1)c1ccccc1` (stereo not drawn) [GSK1269851], the “%Inh” value amounted to 52%.

For `COc1cccc(C2=C(Nc3ccc(Cl)c(C(=O)O)c3)C(=O)NC2=O)c1` [SB-390769], the “%Inh” value stood at 0%.

As to `Cc1cccc(Nc2nc(N[C@H]3CCNC3)ncc2C(N)=O)c1.Cl` [GSK2197149], the “%Inh” value amounted to 23%.
